Assay results published in PubChem BioAssay.
Activity calls are given as the source filed them. Unless noted, how the calls were made is not given here. Where a SMILES comes first, the peptide text is derived from it. Bridges are numbered along the chain shown (N, C = ends). [ ]: non-standard residue; d: D form. The star is where a group is joined. Heptanoyl(5-Me) = CCC(C)CCCC(=O)*; Dab = NCC[C@H](N)C(=O)O

Experiments:
[1] = blockers of cellular phospholipid synthesis – cell-based, LOPAC library, screen 4, primary screen (AID 1347384); details: animal cells, phospholipid biosynthesis inhibition screen; at 10 µM
[2] = P. berghei load reduction in hepatocytes – cell-based, HepG2, luciferase luminescence, HepG2 viability, primary screen (AID 624349; in the data active means parasite load remaining mostly below about 12%, no sharp cut-off; inactive means mostly above about 10%;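 further: 100% = mean of DMSO negative control wells on the same plate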); details: P. berghei liver stage in HepG2, luciferase luminescence, concentration not given here; parasite load remaining: stronger effect = lower value; viability: measured here: HepG2 viability without parasites
[3] = compounds altering HSF1 focus formation in cells – imaging, Selleck Cancer Library (AID 1347162; in the data active means plate-normalised HSF1 focus index below about 0.46); details: human cells, HSF1 nuclear foci imaging, at 10 µM; SSMD: measured here: HSF1 foci SSMD mean; cell count: measured here: cell number; plate-normalised HSF1 focus index: stronger effect = lower value
[4] = MELAS cybrid and Rieske KO viability enhancers – cell-based, MELAS cybrids, Rieske KO mouse fibroblasts, CellTiter-Glo, primary screen (AID 1508586;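 active means mean z-score across replicates of 1.96 or higher in either the MELAS or the Rieske mutant cell line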;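 further: z relative to plate mean and SD of compound and empty wells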); details: low glucose
[5] = target: NAD(+) hydrolase SARM1 (Homo sapiens) (UniProt Q6SZW1); test: blocking NAD cleavage by SARM1 SAM-TIR – cell lysate, NAD-Glo luminescence (AID 1508614;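 active means compound whose remaining NAD level is above about 45 nM, limit read from the data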); details: SAM-TIR HEK293T lysate NADase, at 1 µM, stronger effect = higher value
Chain of NAD(+) hydrolase SARM1 (Homo sapiens) (Q6SZW1 whole entry, looked up, the tested form may be a part): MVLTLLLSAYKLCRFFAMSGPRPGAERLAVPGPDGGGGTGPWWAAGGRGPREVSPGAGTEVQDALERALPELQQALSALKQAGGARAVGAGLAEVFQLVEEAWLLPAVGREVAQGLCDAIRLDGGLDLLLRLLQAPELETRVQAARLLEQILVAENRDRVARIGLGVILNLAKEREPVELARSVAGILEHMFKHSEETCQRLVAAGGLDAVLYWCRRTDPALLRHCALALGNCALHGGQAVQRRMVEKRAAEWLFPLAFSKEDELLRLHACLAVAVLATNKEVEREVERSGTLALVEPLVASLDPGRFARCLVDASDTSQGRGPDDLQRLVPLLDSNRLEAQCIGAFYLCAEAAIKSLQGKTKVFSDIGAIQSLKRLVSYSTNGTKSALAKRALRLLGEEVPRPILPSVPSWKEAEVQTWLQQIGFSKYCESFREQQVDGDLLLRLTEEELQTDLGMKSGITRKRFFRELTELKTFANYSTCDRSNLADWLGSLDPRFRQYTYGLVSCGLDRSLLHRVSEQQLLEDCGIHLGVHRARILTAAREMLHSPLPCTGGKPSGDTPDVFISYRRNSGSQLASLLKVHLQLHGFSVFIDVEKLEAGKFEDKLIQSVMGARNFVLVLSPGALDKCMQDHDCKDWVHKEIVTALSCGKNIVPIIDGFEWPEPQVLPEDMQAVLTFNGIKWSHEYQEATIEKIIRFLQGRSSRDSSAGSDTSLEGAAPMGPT

[6] = target: Mitogen-activated protein kinase 7 (Homo sapiens) (UniProt Q13164); test: Gal4-ERK5 driven luciferase induction – cell-based, HTS, primary screen (AID 1508626;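 active means luciferase signal above three times the same-plate solvent-only control wells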;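 further: luciferase driven by Gal4-ERK5 fusion binding five Gal4 sites before minimal TATA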); details: HeLa Gal4-ERK5 transactivation, 18 h, at 5 µM, stronger effect = higher value
Chain of Mitogen-activated protein kinase 7 (Homo sapiens) (Q13164 whole entry, looked up, the tested form may be a part): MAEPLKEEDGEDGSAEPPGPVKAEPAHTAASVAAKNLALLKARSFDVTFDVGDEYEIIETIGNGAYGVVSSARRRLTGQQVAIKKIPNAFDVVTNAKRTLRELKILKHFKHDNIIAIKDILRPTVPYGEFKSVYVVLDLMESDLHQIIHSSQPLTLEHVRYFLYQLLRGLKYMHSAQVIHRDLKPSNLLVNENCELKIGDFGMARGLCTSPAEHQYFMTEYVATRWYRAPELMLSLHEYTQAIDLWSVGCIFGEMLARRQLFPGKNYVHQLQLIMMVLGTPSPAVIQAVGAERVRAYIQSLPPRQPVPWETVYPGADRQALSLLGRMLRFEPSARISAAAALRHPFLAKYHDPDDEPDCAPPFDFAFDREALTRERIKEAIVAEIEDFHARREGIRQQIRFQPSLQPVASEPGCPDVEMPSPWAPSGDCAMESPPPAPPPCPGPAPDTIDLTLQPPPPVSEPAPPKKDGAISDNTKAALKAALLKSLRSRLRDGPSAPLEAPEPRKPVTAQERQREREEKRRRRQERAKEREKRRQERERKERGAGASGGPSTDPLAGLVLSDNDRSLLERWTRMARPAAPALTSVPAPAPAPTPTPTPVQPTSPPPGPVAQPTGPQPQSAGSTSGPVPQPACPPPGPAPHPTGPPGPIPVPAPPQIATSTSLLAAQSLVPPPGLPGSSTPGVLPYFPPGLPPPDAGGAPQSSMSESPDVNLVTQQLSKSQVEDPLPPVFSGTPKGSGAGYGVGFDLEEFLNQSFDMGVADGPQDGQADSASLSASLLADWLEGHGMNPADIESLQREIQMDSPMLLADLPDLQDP

[7] = galactose survival enhancers in mitochondrial complex I cybrids – cell-based, galactose medium, ATP luminescence, primary screen (AID 1645843;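 active means z-score of at least 1.8 in each of two replicates, scored against plate mean and spread of sample wells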;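 further: positive z means more ATP and so rescue of galactose-driven cybrid death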); details: complex I mutant cybrid cells, 72 h, stronger effect = higher value
[8] = system: Hepatitis C virus NS3 helicase; test: blockers of NS3h binding to ssDNA – biochemical, fluorescence polarization, LOPAC1280 library, primary screen (AID 687035; in the data active means inhibition above about 37%); details: Purified HCV NS3 helicase, Cy5-dT15 ssDNA binding fluorescence polarization; stronger effect = higher value; concentration not given here
[9] = compounds altering Cy5-DNA-NS3h complex signal – biochemical, LOPAC1280, artefact control for HCV NS3 helicase inhibitor project (AID 687037); details: Cy5-DNA-NS3h complex fluorescence interference counterscreen
[10] = MELAS cybrid survival, CellTiter-Glo 48 h, stronger effect = higher value
[11] = Rieske KO mouse fibroblast survival, CellTiter-Glo 72 h

Question: With `C[C@H](CSC(=O)c1ccccc1)C(=O)N1C[C@@H](Sc2ccccc2)CC1C(=O)O` (some centres undefined) as the compound, how does the outcome [1] read?
Answer: The outcome was “inactive”.

Question: For `O=c1c2ccccc2[nH]c(=S)n1CCN1CCC(=C(c2ccc(F)cc2)c2ccc(F)cc2)CC1`, which parasite load remaining [2] is on record?
Answer: Its parasite load remaining is 40.1% (inactive).

Question: What about the viability [2] of the same compound?
Answer: The viability was 100%.

Question: What about the SSMD [3] of the same compound?
Answer: The SSMD was 4.04.

Question: What about the cell count [3] of the same compound?
Answer: The cell count was 6860.

Question: What about the plate-normalised HSF1 focus index [3] of the same compound?
Answer: Its plate-normalised HSF1 focus index is 1.24 (inactive).

Question: Which outcome [1] does the source give for `CO[C@H]1C[C@@H]2CC[C@@H](C)[C@@](O)(O2)C(=O)C(=O)N2CCCC[C@@H]2C(=O)OC([C@H](C)C[C@@H]2CC[C@@H](OC(=O)C(C)(CO)CO)[C@H](OC)C2)CC(=O)[C@H](C)/C=C(\C)[C@@H](O)[C@@H](OC)C(=O)[C@H](C)C[C@H](C)/C=C/C=C/C=C/1C` (some centres undefined) here?
Answer: The outcome was “inactive”.

Question: For `O=C1c2ccccc2-c2nc3nonc3nc21`, which SSMD [3] is on record?
Answer: Its SSMD is -15.

Question: What about the cell count [3] of the same compound?
Answer: Its cell count is 3090.

Question: What about the plate-normalised HSF1 focus index [3] of the same compound?
Answer: Its plate-normalised HSF1 focus index is 0.229 (active).

Question: For `CCOC(=O)C1=C(O)C(=O)N(c2ccccc2)C1`, which SSMD [3] is on record?
Answer: The SSMD was 2.7.

Question: And the cell count [3]?
Answer: Its cell count is 7070.

Question: What about the plate-normalised HSF1 focus index [3] of the same compound?
Answer: The plate-normalised HSF1 focus index was 1.16 (inactive).

Question: With `c1ccc(-c2cnn3cc(-c4ccc(OCCN5CCOCC5)cc4)cnc23)cc1` as the compound, how does the outcome [1] read?
Answer: The outcome was “inactive”.

Question: For `CCCCCc1ccc(/C=C/C(=O)Nc2cc(Cl)ccc2C(=O)O)cc1`, which outcome [1] is on record?
Answer: Its outcome is “inactive”.

Question: Which outcome [1] does the source give for `Nc1ncnc2c1ncn2[C@@H]1O[C@H](COP(=O)(O)CP(=O)(O)OP(=O)(O)O)[C@H](O)C1O` (some centres undefined) here?
Answer: The outcome was “inactive”.

Question: For `Nc1cc2c(ncn2CCOCP(=O)(O)O)c(=O)[nH]1`, which outcome [1] is on record?
Answer: Its outcome is “inactive”.

Question: With `Cc1cc(Nc2ncc3cc(-c4c(Cl)cccc4Cl)c(=O)n(C)c3n2)ccc1F` as the compound, how does the outcome [1] read?
Answer: Its outcome is “inactive”.

Question: For `COCCN1C2=C(C(=O)c3ccccc3C2=O)N(Cc2cnccn2)C1C` (centres undefined), which SSMD [3] is on record?
Answer: The SSMD was 2.27.

Question: What about the cell count [3] of the same compound?
Answer: The cell count was 6910.

Question: And the plate-normalised HSF1 focus index [3]?
Answer: Its plate-normalised HSF1 focus index is 1.13 (inactive).

Question: For `Cc1nc(C#Cc2cccnc2)cs1`, which outcome [1] is on record?
Answer: The outcome was “inactive”.

Question: For `CCCCCc1ccc(/C=C/[C@H](O)[C@@H](CO)NC)cc1`, which SSMD [3] is on record?
Answer: The SSMD was 1.63.

Question: And the cell count [3]?
Answer: The cell count was 6120.

Question: What about the plate-normalised HSF1 focus index [3] of the same compound?
Answer: The plate-normalised HSF1 focus index was 1.1 (inactive).

Question: Which outcome [1] does the source give for `CCOC(=O)CN1C(=O)c2ccc3c4c(ccc(c24)C1=O)C(=O)N(CC(=O)OCC)C3=O` here?
Answer: The outcome was “inactive”.

Question: For `CC1=NN(c2cccc(C(=O)O)c2)C(=O)/C1=C\c1ccc(-c2ccc(Cl)c(C(=O)O)c2)o1`, which outcome [1] is on record?
Answer: The outcome was “inactive”.

Question: For `C[N+]1(C)CCC(OC(=O)C(c2ccccc2)c2ccccc2)CC1`, which outcome [1] is on record?
Answer: The outcome was “inactive”.

Question: For `CCOc1ncc(S(=O)(=O)N2CCN(CC)CC2)cc1-c1nc2c(CC)n(CCOC)nc2c(=O)[nH]1`, which outcome [1] is on record?
Answer: Its outcome is “inactive”.

Question: For `C/C=C/C1=C(C(=O)O)N2C(=O)[C@@H](NC(=O)[C@H](N)c3ccc(O)cc3)[C@H]2SC1`, which z-score [4, 10] is on record?
Answer: Its z-score is -0.679 (inactive).

Question: What about the z-score [4, 11] of the same compound?
Answer: The z-score was -1.17.

Question: What about the remaining NAD [5] of the same compound?
Answer: Its remaining NAD is 10 nM (inactive).

Question: And the luciferase signal [6]?
Answer: The luciferase signal was 48 AU (inactive).

Question: For `CC(=O)[C@@]12OC(C)(c3ccccc3)O[C@@H]1C[C@H]1[C@@H]3CCC4=CC(=O)CC[C@]4(C)[C@H]3CC[C@@]12C` (some centres undefined), which z-score [4, 10] is on record?
Answer: Its z-score is 0.905 (inactive).

Question: And the z-score [4, 11]?
Answer: Its z-score is 1.8.

Question: With `CCN1C(=O)N(CCc2ccccc2)C2(CCN(Cc3cnn(-c4ccccc4OC)c3)CC2)C1=O` as the compound, how does the z-score [4, 10] read?
Answer: The z-score was 0.108 (inactive).

Question: And the z-score [4, 11]?
Answer: The z-score was 0.254.

Question: And the z-score [7]?
Answer: Its z-score is -0.37 (inactive).

Question: With `C[N+]1(C)[C@@H]2CC(OC(=O)C(CO)c3ccccc3)C[C@H]1[C@@H]1O[C@@H]12` (some centres undefined) as the compound, how does the z-score [4, 10] read?
Answer: Its z-score is -0.282 (inactive).

Question: What about the z-score [4, 11] of the same compound?
Answer: The z-score was 0.781.

Question: With `CC[C@H]1OC(=O)C[C@@H](O)[C@H](C)[C@@H](O[C@@H]2O[C@H](C)[C@@H](O[C@H]3CC(C)(O)[C@@H](O)[C@H](C)O3)[C@H](N(C)C)[C@H]2O)[C@@H](CC=O)C[C@@H](C)C(=O)/C=C/C(C)=C/[C@@H]1CO[C@@H]1O[C@H](C)[C@@H](O)[C@@H](OC)[C@H]1OC` (some centres undefined) as the compound, how does the z-score [4, 10] read?
Answer: Its z-score is 0.259 (inactive).

Question: What about the z-score [4, 11] of the same compound?
Answer: Its z-score is -0.21.

Question: What does the source list for `Nc1nc(CC(=O)Nc2ccc(CCNC[C@H](O)c3ccccc3)cc2)cs1`?
Answer: z-score [4, 10]: 0.235 (inactive); z-score [4, 11]: 0.0504

Question: For `CC(=O)O[C@H]1CC2(C)[C@@H](C[C@@H](O)[C@H]3[C@@]4(C)CC[C@@H](O)[C@@H](C)[C@@H]4CC[C@@]32C)/C1=C(/CCC=C(C)C)C(=O)O` (some centres undefined), which outcome [1] is on record?
Answer: The outcome was “inactive”.

Question: What does the source list for `CC(=O)c1cccc(-c2cc3c(n(CC=C(C)C)c2=O)CCN(Cc2cnc(N(C)C)s2)C3)c1`?
Answer: z-score [4, 10]: -0.385 (inactive); z-score [4, 11]: 0.11; z-score [7]: 0.475 (inactive)

Question: With `CCC(C)CCCC(=O)N[C@@H](CCN)C(=O)N[C@H](C(=O)N[C@@H](CCN)C(=O)N[C@H]1CCNC(=O)[C@H]([C@@H](C)O)NC(=O)[C@H](CCN)NC(=O)[C@H](CCN)NC(=O)[C@H](CC(C)C)NC(=O)[C@@H](CC(C)C)NC(=O)[C@H](CCN)NC1=O)[C@@H](C)O` (stereo partly drawn) ({Heptanoyl(5-Me)}-[Dab]T[Dab][Dab][Dab][dL]L[Dab][Dab]T; lactam 4-C) as the compound, how does the z-score [4, 10] read?
Answer: Its z-score is -0.0594 (inactive).

Question: And the z-score [4, 11]?
Answer: The z-score was 0.188.

Question: For `CCOC(=O)c1ccc(C#Cc2ccc3c(c2)CC(C)(C)CS3)nc1`, which outcome [1] is on record?
Answer: The outcome was “inactive”.

Question: For `CO/N=C(\C(=O)N[C@@H]1C(=O)N2C(C(=O)OC(C)OC(C)=O)=C(COC(N)=O)CS[C@H]12)c1ccco1` (some centres undefined), which z-score [4, 10] is on record?
Answer: The z-score was 0.525 (inactive).

Question: And the z-score [4, 11]?
Answer: Its z-score is 0.0681.

Question: What about the remaining NAD [5] of the same compound?
Answer: The remaining NAD was 10 nM (inactive).

Question: Which z-score [4, 10] does the source give for `CO[C@H]1/C=C/O[C@@]2(C)Oc3c(C)c(O)c4c(O)c(c(/C=N/N5CCN(C6CCCC6)CC5)c(O)c4c3C2=O)NC(=O)/C(C)=C\C=C\[C@H](C)[C@H](O)[C@@H](C)[C@@H](O)[C@@H](C)[C@H](OC(C)=O)[C@@H]1C` here?
Answer: The z-score was 0.699 (inactive).

Question: And the z-score [4, 11]?
Answer: Its z-score is 0.251.

Question: Which inhibition [8] does the source give for `CCOC([O-])=Nc1c[n+](N2CCOCC2)no1` here?
Answer: Its inhibition is -3% (inactive).

Question: And the fluorescence ratio (interference) [9]?
Answer: The fluorescence ratio (interference) was 1 (inactive).

Question: What about the outcome [1] of the same compound?
Answer: The outcome was “inactive”.
